Our source for the INHIBITION values is ChEMBL document CHEMBL4513216, “Probing the Open Global Health Chemical Diversity Library for Multistage-Active Starting Points for Next-Generation Antimalarials” (ACS Infect Dis, 2020).

The campaign covered roughly 69,000 compounds. About 8,600 (12%) showed an effect of 50% or more. Shown is part of a subset that was picked to be rich in strong results.

This assay has as its system Plasmodium berghei. The experiment in a line: Screen against P. berghei liver stage (PbLuc), transformed with Luciferase, at 10uM. It is filed as functional, HepG2. The following applies: tested at 10 uM.
For `CNC(=O)[C@H]1C[C@@H]2CN(C(=O)c3ccsc3)C[C@@H]2N1S(C)(=O)=O`, the INHIBITION is 32.2%. Consider `CC(NS(=O)(=O)CCc1ccccn1)c1ccccc1Br` (configuration not stated), for which the INHIBITION stood at -9.35%.

In the case of `O=C(CCC1CCN(C2CCSCC2)CC1)NCC1CCCO1` (configuration not stated), the INHIBITION was 42.1%. Turning to `O=C(Cc1cccnc1)N1CCCC2(CCN(CC3CCOCC3)C2)C1` (configuration not stated), the INHIBITION is 18.5%. With `COc1ncnc2c1CCN(C(=O)NCc1cccc(F)c1)CC2` the figure was 17.2%; with `Cc1ccc(N2C[C@@H]3CCCO[C@@H]3[C@H](N3CCCC3)C2)nn1`, 20.1%; with `O=C(NCCCC(=O)N1Cc2ccccc2C1)NCc1cccnc1`, 66.3%.

For `CN(C)CCN(Cc1cccc(F)c1)C(=O)c1ccn(C)c(=O)c1`, the INHIBITION is listed as 31.1%.

With `Cc1ncc(CNCC(=O)NCC(F)(F)F)n1-c1ccccc1`, the INHIBITION came out at 41.5%. Regarding `O=C(c1cccnc1N1CCCCC1)N1CCCC(n2cccn2)C1` (configuration not stated), the INHIBITION is recorded as -11.9%.

With `CSC(C)CCN(Cc1ccccn1)Cc1sccc1C` (configuration not stated), the INHIBITION is recorded as 62.9%.

Take `CCc1nnc(CN2CCC(C3CCCCCN3C(C)=O)CC2)o1` (configuration not stated): the INHIBITION is 40.6%.

On to `O=C(NCc1csc(Br)c1)N1CCOCC1`, for which the INHIBITION is reported as -6.865%. On to `Cc1nc(CCN)cc(N2CCC(O)(c3ccc(Cl)cc3)CC2)n1`, for which the INHIBITION is reported as 80.8%. With `CC(C)c1ccc(OCCC(=O)N2CCCC(C(N)=O)C2)cc1` (configuration not stated) the figure was 4.18%; with `Cn1c(N)c2c(=O)n(C)c(-c3ccc(Cl)cc3Cl)cc2c(C#N)c1=O`, 66%; with `Cc1cnc(CN(Cc2ccc(Cl)s2)C2CCN(C)C2)o1` (configuration not stated), 51.2%. Consider `CC(=O)NCc1ccc(C(=O)N2CCCC2c2cnn(C)c2)cc1` (configuration not stated), for which the INHIBITION was -12.1%. `Cc1cc(=O)n2ncnc2n1CC(O)c1ccc(F)cc1F` (configuration not stated): the INHIBITION is listed as 57.6%. With `CCOCCN1CCN(Cc2nc(C)no2)CC1CC` (configuration not stated) the figure was 54.4%; with `CCc1nc(CN2CCN(C(=O)c3cc(C)no3)CC2)cs1`, -35.7%. Regarding `CCc1cc(O)nc(C2CCCN2C(=O)COC)n1` (configuration not stated), the INHIBITION is recorded as 30.8%. Take `Cc1ccc(CN2CCOC3(CCCN(C(=O)c4ccco4)C3)C2)s1` (configuration not stated): the INHIBITION is 28.5%.

With `CC(C)(C)n1ncc(C(=O)NCCCC(N)=O)c1C(F)(F)F`, the INHIBITION is reported as 26.9%. With `O=C(NCCNc1ccc(C(F)(F)F)cn1)c1cncc(Br)c1` the figure was 26.1%; with `CC(=O)Nc1ccc(CNCc2ccc(CS(C)(=O)=O)cc2)cc1`, 38%; with `O=C(NS(=O)(=O)c1ccccc1Cl)c1cccc2c1OCCO2`, 49%. Consider `Cc1ccc(CN2C[C@@H](N(C)C)[C@H]3OCCC[C@H]32)o1`, for which the INHIBITION is recorded as -37.9%. With `CC(C)=CCN1C[C@@H]2CC[C@H]1CN(C(=O)c1ccc3nc[nH]c3c1)C2` the figure was 10.3%; with `O=C(c1[nH]nc(C2CC2)c1Cl)N1CCCC1`, -46.7%. As for `Cc1nn(C)cc1S(=O)(=O)N(C)[C@@H]1CCC[C@@H](n2ccnc2)[C@@H]1O`, the INHIBITION came to 23%.

As to `O=C1N(CC2CC2)CCC12CCCN(c1ncc(F)cn1)C2` (configuration not stated), the INHIBITION was found to be 42.4%. Regarding `Cc1ccc(C(=O)N2CCC3(CCN3c3ncccn3)C2)cn1` (configuration not stated), the INHIBITION is reported as 78.9%.

Regarding `Cc1c(CN(C)C(=O)c2ccnn2C)cnn1C`, the INHIBITION is reported as 31.7%. As to `COCCN1CCC(CNC(=O)c2c[nH]c(=O)c(Cl)c2)CC1`, the INHIBITION stood at -16%. Take `CCCC(=O)N1CCCCC1C(=O)Nc1ccc(-c2nnc[nH]2)cc1` (configuration not stated): the INHIBITION is listed as 16.8%. With `COc1cc(N2CC3(CCN(c4ncccn4)C3)C2)ncn1` the figure was 12.1%; with `CO[C@@H]1CCN(S(=O)(=O)c2cccnc2)[C@@H]2CN(CC3CC3)C[C@@H]21`, 53.2%; with `Cc1ccc(-c2nnc(CN3CCCCC3Cn3cncn3)o2)cc1` (configuration not stated), -29.8%. With `COc1ccc(C(=O)N2CC(=O)N(C3CCC3)CC(O)C2)c(OC)c1` (configuration not stated) the figure was 13.9%. As to `Cc1noc(C(C)N2CCN(Cc3nc(C)c(C)o3)CC2)n1` (configuration not stated), the INHIBITION is recorded as -2.143%.

As to `CC(NCCCn1cccn1)c1ccc(N2CCCS2(=O)=O)cc1` (configuration not stated), the INHIBITION is given as 5.58%. With `Cn1ccnc1CN1CCC2(CCCN2c2ncccn2)CC1` the figure was 21.7%; with `Cc1cc(NC2CCC(=O)N(C)C2)n2nccc2n1` (configuration not stated), -41.8%. As for `O=C(NCCc1coc(-c2ccc(F)cc2)n1)NC1CCC(O)CC1` (configuration not stated), the INHIBITION was 54.6%. With `Cn1nc(C2CCN(C(=O)c3cccs3)CC2)c2cccnc21` the figure was 47.2%; with `CCCSc1ncccc1C(=O)NCc1ccc(S(N)(=O)=O)cc1`, -7.29%; with `Cc1cc(C)n(CC2CN(Cc3ccc(C(N)=O)cc3)CCO2)n1` (configuration not stated), 46.1%. As for `O=C(c1ccccc1F)N1CCN(CCCn2cncn2)CC1`, the INHIBITION is listed as 32.3%. For the compound `Cc1ccc2nc(C)cc(C(=O)N[C@H]3COC[C@@H]3N3CCOCC3)c2c1`, the INHIBITION is 66.5%. Consider `CCc1cnccc1C(=O)NC1CCN(Cc2ccccc2F)CC1`, for which the INHIBITION stood at 23.1%. Regarding `Cn1ncc2c(N3CCC(F)(F)CC3)nc(-c3ccncc3)nc21`, the INHIBITION is 31%.

For `COc1ccc(CCN2C(=O)O[C@@H]3CN(C4CCSCC4)C[C@@H]32)cc1`, the INHIBITION is given as 47.6%. Regarding `O=c1[nH]c2cc(S(=O)(=O)N3CCC(c4ccsc4)CC3)ccc2o1`, the INHIBITION is reported as 16.9%. Take `Cc1ccc(C(=O)N2CCN(CCCSCC#N)CC2)cc1F`: the INHIBITION is 5.41%. For `CN1CCOC(C(=O)Nc2nc(-c3ccc4c(c3)CCC4)n[nH]2)C1` (configuration not stated), the INHIBITION stood at 32.4%.

Consider `Cc1cc(C(=O)N[C@H]2CN(CCO)C[C@@H]2C2CC2)sc1C`, for which the INHIBITION is 44%. `CC(C)(C)C(=O)NCCCC(=O)NC(C)(C)c1ccc2c(c1)OCO2`: the INHIBITION is 27.4%. Regarding `CC(C)NC(=O)Cn1cc(OCc2ccc(F)cc2)c(=O)cc1CO`, the INHIBITION is given as 27.5%. `CC(C)OC(=O)N1C[C@@H]2CC[C@H]1CN(C(=O)c1ccccc1)C2`: the INHIBITION is -63.6%. With `Cc1nc(CNC(C)c2ccc(OCC(=O)NC3CC3)cc2)cs1` (configuration not stated) the figure was 33.7%. On to `CN(c1ccccc1)c1ccc(CC2CCCN(CCO)C2)nn1` (configuration not stated), for which the INHIBITION is recorded as 16.5%.

Take `Cc1nc(C)c(C(=O)N2CCc3ccc(F)cc3C2C)o1` (configuration not stated): the INHIBITION turned out to be -11.6%. For the compound `CC(C)N1CCO[C@@H]2CN(C(=O)Cc3cccs3)CC[C@@H]2C1`, the INHIBITION stood at 59.3%.

Turning to `COc1cccc2c1N(CC(=O)Nc1ccc(Br)cn1)CCC2`, the INHIBITION was found to be 66.7%. As to `CCc1nnc(Sc2nn3cc(C)nc3s2)n1C`, the INHIBITION was -9.8%. Take `O=C(O)c1cn(CC2CCCN(c3nccc4occc34)C2)nn1` (configuration not stated): the INHIBITION is on record as -2.48%. Turning to `CN(C)C1CCCN(C(=O)NCc2ccccc2-n2cccn2)C1` (configuration not stated), the INHIBITION worked out at 21.5%. With `O=C(CC1CCCC1)N1CCn2cc(Cn3cccn3)nc2C1` the figure was 31.1%. For `CN(Cc1cnc(N)nc1)C(=O)c1coc(COc2ccccc2)n1`, the INHIBITION came out at 27.6%. Regarding `CCc1nnc2n1CCN(CC(=O)N1CCc3ccccc3C1)C2`, the INHIBITION is on record as 59.7%.

Take `CN(C)C(=O)[C@@H]1CCO[C@@H]2CCN(Cc3ccccc3)C[C@@H]21`: the INHIBITION turned out to be -11.5%.

For the compound `O=c1c(NCCCO)c(N2CCN(c3ccccc3)CC2)c1=O`, the INHIBITION was determined as 44.9%. Take `O=C(C1CC1)N1CCC(c2nc(O)c3c(n2)CCN(C2CCCC2)C3)C1` (configuration not stated): the INHIBITION stood at 22.7%. Consider `Cc1ccc(N2CC[C@@H]3[C@@H](CO[C@H]3CNC(=O)c3ccco3)C2)nn1`, for which the INHIBITION turned out to be 57.1%. For `COc1ccc(C(C)N(C)Cc2c(C3CC3)[nH]c3ncccc23)cc1` (configuration not stated), the INHIBITION stood at 44.8%. Take `O=C([C@H]1CN(CCc2ccccc2)C[C@H]2OCC[C@@H]12)N1CCCO1`: the INHIBITION worked out at 8.57%. For the compound `N#Cc1cc(NC(=O)c2ccsc2)ccc1N1CCC(O)CC1`, the INHIBITION turned out to be 35.1%.

For the compound `N#Cc1cccnc1NCCNC(=O)N1CCSCC1`, the INHIBITION worked out at 14.6%.

For `O=C(CN1CCCc2cc(F)cc(F)c21)Nc1ccc(Br)cn1`, the INHIBITION was -5.57%. As for `COCCC1COC2(CCN(C(=O)c3cccn3C)CC2)C1` (configuration not stated), the INHIBITION was 20.6%. As for `CN(C)c1ccc(C(=O)N2CCC(c3cc4cnccc4[nH]3)CC2)cc1`, the INHIBITION came to 51.75%. In the case of `O=C(NCc1ccco1)[C@H]1CC[C@@H]2[C@@H](CCN2c2ncccn2)O1`, the INHIBITION is given as 7.77%. Regarding `CC(C)CC(=O)N1CC(=O)c2sc(Nc3ccc(C#N)cc3)nc2C1`, the INHIBITION is given as 79.7%. For `Cc1nc(C)n(C2CCCN(C(=O)c3ccc(OC(C)C)nc3)C2)n1` (configuration not stated), the INHIBITION is recorded as 5.907%.

For `Cc1cc(C)n(CC2CCCN2Cc2ncc(C(C)(C)C)o2)n1` (configuration not stated), the INHIBITION is listed as -25.6%. For `O=C(COCCOc1ccccc1)NC1CCN(c2ccccn2)CC1`, the INHIBITION was -10.7%.

As to `CCS(=O)(=O)N1CCC2(CC1)CC1(CCN(CCOC)CC1)C(=O)N2C`, the INHIBITION came out at 40.8%. With `CCn1nc(C)c(NC(=O)CN(C)C(C)c2ccon2)c1C` (configuration not stated), the INHIBITION was -22.1%.

Regarding `O=C(Cc1cccs1)NCc1ccnc(C2CCCOC2)n1` (configuration not stated), the INHIBITION was 53.8%. `Cc1cc(C2CCC2)nc(N2CC(n3cccn3)C2)n1`: the INHIBITION turned out to be -9.91%.

Consider `CNC(=O)N1C[C@H]2N(c3ncccn3)CCC[C@@]2(C(=O)NCC2CC2)C1`, for which the INHIBITION is on record as 17.7%.

As for `Cc1cc(CNCc2c(C(C)C)nn(C)c2N2CCOCC2)no1`, the INHIBITION was 28.8%. Take `CCNC(=O)c1nnn(Cc2ccccc2)c1OC`: the INHIBITION is -19%. On to `COc1ccc(CN2CCn3c(CO)nnc3C2)cc1CN1CCCC1`, for which the INHIBITION is listed as 44.8%. With `Cc1cnc(N2CCc3c(CN(C)Cc4ccco4)cncc3C2)nc1`, the INHIBITION is 66.8%.

Regarding `CCn1cnnc1CNC(=O)NC(C)c1ccccn1` (configuration not stated), the INHIBITION came out at 57.8%. Take `CCc1nc(CN2CCCC(NCc3cc(C)no3)C2)no1` (configuration not stated): the INHIBITION was 29.5%. On to `COc1ccc2c(c1)CCCN(C(C)C(=O)NC(C)C)C2` (configuration not stated), for which the INHIBITION is on record as -9.87%. Regarding `c1coc(CN2CCO[C@H]3[C@@H](OCC4CC4)CC[C@@H]32)c1`, the INHIBITION is given as 6.67%. As to `CC(C)c1nccn1C1CCCN(C(=O)c2cc(C3CC3)on2)C1` (configuration not stated), the INHIBITION is 48.4%. For `CCOc1ccc(C(F)(F)F)cc1NC(=O)N1CCC(C(N)=O)CC1`, the INHIBITION worked out at -3.21%. `CN1C(=O)C(c2ccccc2)CC12CCN(CCOCCO)CC2` (configuration not stated): the INHIBITION is -26.4%. With `O=C(CCC1CCCC1)N1CCC(c2ncc3c(n2)CCNC3)CC1` the figure was 73.4%; with `Cc1nc2c(c(NCc3ccccc3)n1)CCN(C(=O)C1CCC1)CC2`, 42.3%. Regarding `CC(C)CC(=O)N1C[C@@H]2CCN(c3ncccn3)C[C@@H]2C1`, the INHIBITION is given as 44.1%. In the case of `COC(C(=O)N1CCCN(Cc2cscn2)CC1)c1ccccc1` (configuration not stated), the INHIBITION turned out to be 54.3%.
